Assay [1] is described as follows: Quantitative High-Throughput drug screen in 47 multiple myeloma cell lines against the NCATS MIPE library collection: MM1S_ATCC cell viability assay (AID 1918980). Note: nearly all actives have a fitted effect of over 45% in size. Summed up: (§1)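 500 cells/well; MIPE 4.0 drugs pin-transferred; 48 h, 37C, 5% CO2. CellTiter-Glo, 5 min RT, luminescence. Controls: DMSO 100%, media 0%.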
Assay [2] can be described thus: Quantitative High-Throughput drug screen in 47 multiple myeloma cell lines against the NCATS MIPE library collection: OCIMY7_PLB cell viability assay (AID 1918987). Note: nearly all actives have a fitted effect of over 65% in size. Summed up: as §1
A short description of assay [3]: Quantitative High-Throughput drug screen in 47 multiple myeloma cell lines against the NCATS MIPE library collection: OPM1_PLB cell viability assay (AID 1918989). Note: nearly all actives have a fitted effect of over 40% in size. Summed up:
as §1

Assay [4] in a line: Quantitative High-Throughput drug screen in 47 multiple myeloma cell lines against the NCATS MIPE library collection: MOLP8_DSMZ cell viability assay (AID 1918977). Note: nearly all actives have a fitted effect of over 45% in size. Summed up: as §1
Assay [5] in a line: Quantitative High-Throughput drug screen in 47 multiple myeloma cell lines against the NCATS MIPE library collection: MM1R_ATCC cell viability assay (AID 1918981). Note: nearly all actives have a fitted effect of over 35% in size. Summed up:
as §1

A short description of assay [6]: Quantitative High-Throughput drug screen in 47 multiple myeloma cell lines against the NCATS MIPE library collection: KMS28PE_JCRB cell viability assay (AID 1918983). Note: nearly all actives have a fitted effect of over 35% in size. Summed up: as §1
Assay [7] is described as follows: Quantitative High-Throughput drug screen in 47 multiple myeloma cell lines against the NCATS MIPE library collection: XG6_PLB cell viability assay (AID 1919865). Note: nearly all actives have a fitted effect of over 40% in size. Summed up: as §1
A short description of assay [8]: Quantitative High-Throughput drug screen in 47 multiple myeloma cell lines against the NCATS MIPE library collection: MMM1_PLB cell viability assay (AID 1918976). Note: nearly all actives have a fitted effect of over 35% in size. Summed up: as §1
Assay [9] can be described thus: Quantitative High-Throughput drug screen in 47 multiple myeloma cell lines against the NCATS MIPE library collection: U266_ATCC cell viability assay (AID 1919864). Note: nearly all actives have a fitted effect of over 35% in size. Summed up: as §1
Assay [10] is described as follows: Quantitative High-Throughput drug screen in 47 multiple myeloma cell lines against the NCATS MIPE library collection: LP1_DSMZ cell viability assay (AID 1918982). Note: nearly all actives have a fitted effect of over 35% in size. Summed up: as §1
A short description of assay [11]: Quantitative High-Throughput drug screen in 47 multiple myeloma cell lines against the NCATS MIPE library collection: L363_DSMZ cell viability assay (AID 1918984). Note: nearly all actives have a fitted effect of over 40% in size. Summed up: as §1
A short description of assay [12]: Quantitative High-Throughput drug screen in 47 multiple myeloma cell lines against the NCATS MIPE library collection: SKMM1_PLB cell viability assay (AID 1919863). Note: nearly all actives have a fitted effect of over 35% in size. The note with it: SKMM1 myeloma viability, CellTiter-Glo ATP, 48 h; viability: active compounds read low. Summed up: as §1
Background: Cellular ATP, detected with luciferase, serves as a proxy for viable cell number.

Assay [13] is described as follows: Quantitative High-Throughput drug screen in 47 multiple myeloma cell lines against the NCATS MIPE library collection: KMS34_JCRB cell viability assay (AID 1918985). Note: nearly all actives have a fitted effect of over 40% in size. Summed up:
as §1

Assay [14] is described as follows: Quantitative High-Throughput drug screen in 47 multiple myeloma cell lines against the NCATS MIPE library collection: OCIMY5_PLB cell viability assay (AID 1918988). Note: nearly all actives have a fitted effect of over 65% in size. Summed up:
as §1

The nature of assay [15]: Quantitative High-Throughput drug screen in 47 multiple myeloma cell lines against the NCATS MIPE library collection: KMS20_JCRB cell viability assay (AID 1918973). Note: nearly all actives have a fitted effect of over 45% in size. Summed up:
(§2)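 Myeloma cell lines, 500 cells per well, exposed to MIPE 4.0 library compounds for 48 h at 37C, 5% CO2. Viability from ATP by CellTiter-Glo luminescence; normalised to DMSO (100%) and media-only (0%) wells.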

Assay [16] can be described thus: Quantitative High-Throughput drug screen in 47 multiple myeloma cell lines against the NCATS MIPE library collection: NCIH929_DSMZ cell viability assay (AID 1918978). Note: nearly all actives have a fitted effect of over 35% in size. Summed up:
as §1

Assay [17] can be described thus: Quantitative High-Throughput drug screen in 47 multiple myeloma cell lines against the NCATS MIPE library collection: KMS26_JCRB cell viability assay (AID 1918975). Note: nearly all actives have a fitted effect of over 45% in size. Summed up:
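Approved and investigational drugs from MIPE 4.0 were added by pin tool to 500 cells per well. After 48 hours at 37C, ATP-based CellTiter-Glo luminescence indicated remaining viability.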

Assay [18] in a line: Quantitative High-Throughput drug screen in 47 multiple myeloma cell lines against the NCATS MIPE library collection: OCIMY1_PLB cell viability assay (AID 1918979). Note: nearly all actives have a fitted effect of over 35% in size. Summed up: as §1
The nature of assay [19]: Quantitative High-Throughput drug screen in 47 multiple myeloma cell lines against the NCATS MIPE library collection: KMS21BM_JCRB cell viability assay (AID 1918974). Conditions: ATP luminescence, 48 h; viability: at 45.8 µM (top of the series) unless noted. Summed up: as §2

Among the data in PubChem BioAssay (NCATS) are Potency and viability values, retold here.

Inconclusive results are not listed. A number with no mark means an inactive call. Calls of active or inactive are those of the source. Calls come from the whole dose curve; as a rule, active = well fitted curve in the direction sought with a large enough effect; inconclusive = small, poorly fitted or top-dose-only effect, or another doubt; inactive = no such curve, though single readings can be large; an effect the other way counts as inactive or inconclusive.
Potency is the fitted concentration of half-maximal effect.

With `Oc1ccc(-c2nc(-c3ccc(F)cc3)c(-c3ccncc3)[nH]2)cc1`, the Potency in assay [1] is 16600 nM (active); in [2], 9350 nM (active); in assay [3], 20900 nM (active).
Take `Cc1ccc(NC(=O)c2ccc(CN3CCN(C)CC3)cc2)cc1Nc1nccc(-c2cccnc2)n1`: the Potency result in assay [4], in assay [5] and in [6] was “inactive” throughout. Besides, the Potency was 23500 nM (active) in [3] and 33200 nM (active) in [7].
`O=c1ccc2ccc(O)c(O)c2o1`: the Potency in assay [8] is 7430 nM (active); in assay [1] it was 4180 nM (active); in assay [2], 8330 nM (active); in assay [3], 18700 nM (active); in assay [9], 9350 nM (active). The Potency entry in assay [6] was “inactive”.
Regarding `C[C@]12CCC(=O)C=C1CC[C@@H]1[C@H]2[C@@H](O)C[C@@]2(C)[C@H]1CC[C@]2(O)C(=O)CO`, the Potency result in assay [4], in assay [10], in assay [6], in assay [11] and in [3] was “inactive” in each case. In addition, the viability in [12] was 138%. Besides, in assay [7], the Potency was 18700 nM (active).
Turning to `O=C(NCCO[N+](=O)[O-])c1cccnc1`, the Potency entry in assay [8], in [10], in [6], in [13], in [14] and in assay [3] was “inactive” each time. Moreover, the Potency result in assay [7] was “inactive”. Further, the Potency in assay [1] was 4690 nM (active).
Regarding `CC1=C(C)C(=O)C(C(CCCCCC(=O)O)c2ccccc2)=C(C)C1=O` (stereo not given), the Potency entry in assay [15], in assay [16], in assay [6] and in assay [7] was “inactive” in each case. The Potency in assay [3] is 14800 nM (active). For the same compound, in assay [12], the viability is 86.2%.
Consider `CN(C)CCc1c[nH]c2ccc(Cn3cncn3)cc12`, for which the Potency result in assay [17], in assay [16], in assay [18], in assay [5], in assay [10] and in assay [13] was “inactive” throughout. Besides, the Potency result in [3] and in assay [9] was “inactive” in each case. Also, the viability in assay [12] is 127%.
As to `CNC[C@@H](O)[C@@H](O)[C@H](O)[C@H](O)CO`, the Potency result in [17], in assay [4], in assay [16], in assay [18], in assay [10] and in [6] was “inactive” each time. The Potency result in assay [13], in assay [3], in [9] and in assay [7] was “inactive” in each case.
Regarding `Nc1ncn([C@H]2C[C@H](O)[C@@H](CO)O2)c(=O)n1`, the Potency entry in assay [17], in assay [4], in assay [18], in [5], in assay [10] and in [6] was “inactive” each time. Besides, in assay [11], the Potency result was “inactive”. Besides, the Potency is 418 nM (active) in [1]; 187 nM (active) in assay [2]; 8330 nM (active) in [3]; 5900 nM (active) in [12]; 833 nM (active) in assay [7].
On to `COc1cc2c(N3CCN(C(=O)Nc4ccc(OC(C)C)cc4)CC3)ncnc2cc1OCCCN1CCCCC1`, for which the Potency in assay [1] is 26400 nM (active); in [2] it was 16600 nM (active); in [3], 9350 nM (active); in assay [9], 23500 nM (active); in [7], 18700 nM (active). The Potency entry in assay [11] was “inactive”.
With `CC(C)C[C@H](NC(=O)[C@H](Cc1ccccc1)NC(=O)c1cnccn1)B(O)O`, the Potency in assay [15] is 14.8 nM (active); in assay [17] it was 14.8 nM (active); in assay [8], 469 nM (active); in assay [4] it was 9.3 nM (active); in assay [18], 5.3 nM (active); in assay [1], 6.6 nM (active). Also, the Potency in [5] was 4.7 nM (active); in assay [10], 11.8 nM (active); in [6], 9.3 nM (active); in assay [13], 8.3 nM (active); in [2] it was 1 nM (active); in assay [3] it was 8.3 nM (active). Besides, the Potency in [12] was 37.2 nM (active); in assay [9], 9.3 nM (active); in [7] it was 7.4 nM (active).
As to `COc1cc(Nc2c(C#N)cnc3cc(OCCCN4CCN(C)CC4)c(OC)cc23)c(Cl)cc1Cl`, the Potency in assay [17] is 18700 nM (active); in [8], 20900 nM (active); in [1], 29600 nM (active); in [5], 18700 nM (active); in [6], 18700 nM (active); in assay [11], 1660 nM (active). Besides, the Potency in [13] was 16600 nM (active); in assay [2], 743 nM (active); in assay [3], 2640 nM (active); in assay [12], 23500 nM (active); in assay [9], 23500 nM (active); in [7], 1320 nM (active).
As for `CCOc1cc(CC(=O)N[C@@H](CC(C)C)c2ccccc2N2CCCCC2)ccc1C(=O)O`, the Potency entry in assay [16], in assay [10], in assay [6], in [13] and in assay [7] was “inactive” throughout. In addition, in assay [12], the viability is 138%.
As to `CCN(CC)C(=S)SSC(=S)N(CC)CC`, the Potency in assay [17] was 10.5 nM (active); in assay [8] it was 18.7 nM (active); in [4] it was 9.3 nM (active); in assay [18], 23.5 nM (active); in assay [1], 9.3 nM (active); in assay [5] it was 9.3 nM (active). Moreover, the Potency in [10] is 20.9 nM (active); in assay [6] it was 11.8 nM (active); in [13], 23.5 nM (active); in assay [2] it was 1 nM (active); in assay [14], 5.9 nM (active); in assay [3], 1 nM (active). The Potency in assay [12] is 10.5 nM (active); in assay [9] it was 5.9 nM (active); in assay [7], 1 nM (active). The Potency entry in assay [11] is “inactive”.
In the case of `C[C@@H](N)C1CCC(C(=O)Nc2ccncc2)CC1` (stereo not given in full), the Potency entry in assay [4], in [1], in assay [5], in [10] and in [13] was “inactive” in each case. The Potency is 11800 nM (active) in [2] and 5900 nM (active) in assay [7]. For the same compound, the viability in [12] was 141%.
Consider `Nc1nc(OCc2ccccc2)c2[nH]cnc2n1`, for which the Potency in assay [19] was 4690 nM (active); in assay [1] it was 14800 nM (active); in assay [7], 16600 nM (active). For the same compound, the Potency result in [5], in [10] and in [6] was “inactive” in each case. For the same compound, the viability in [12] was 128%.
As to `COc1cc2c(cc1OC)C1CC(=O)C(CC(C)C)CN1CC2` (stereo not given), the Potency result in assay [15], in [17], in [16], in assay [18], in assay [5] and in [10] was “inactive” in each case. Also, the Potency entry in assay [6], in assay [3] and in assay [7] was “inactive” each time. Besides, the Potency in assay [19] and in assay [8] was 20900 nM (active) throughout.
`CCCOc1ccc2nc(NC(=O)OC)[nH]c2c1`: the Potency was 1050 nM (active) in assay [17]; 1320 nM (active) in assay [8]; 1480 nM (active) in assay [16]; 8.3 nM (active) in [5]; 6.6 nM (active) in assay [6]; 5.9 nM (active) in [13]. In addition, the Potency was 18.7 nM (active) in assay [3] and 9.3 nM (active) in assay [12].

Broadly, the viability is a read-out of living cells in per cent, often relative to untreated cells.
